Data from PubChem BioAssay (EPA / NIEHS).
Records with an inconclusive call do not appear. The source made the active and inactive calls. Rule for the calls: active = hit-call score of the fitted dose curve at least 0.9, where 1 is the maximum; inconclusive = response in the unintended direction; inactive = score below 0.9.

What was measured:
[1] = Tanguay_ZF_120hpf_MORT_legacy: (Legacy) Oregon State University Tanguay Lab 120 Hour Post-fertilization zebrafish Assay for Mortality (AID 2283633)
Procedure, shortened: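 Mortality endpoint from a multiplexed whole-embryo zebrafish screen. Dechorionated wild-type embryos received compound at 6 hpf and remained under static exposure at 28C until 120 hpf, with death noted as a present/absent call.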

[2] = Tanguay_ZF_120hpf_YSE_legacy: (Legacy) Oregon State University Tanguay Lab 120 Hour Post-fertilization zebrafish Assay for Yolk Sac Edema (AID 2283634);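 for AC50: actives raise the incidence of yolk sac edema above the DMSO baseline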
Procedure, shortened: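 Readout: presence or absence of yolk sac edema at 120 hpf, fitted upward against DMSO controls. Exposure ran statically from 6 hpf in dechorionated embryos kept at 28C.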

[3] = Tanguay_ZF_120hpf_AXIS_legacy: (Legacy) Oregon State University Tanguay Lab 120 Hour Post-fertilization zebrafish Assay for Body Axis Malformation (AID 2283635);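 for AC50: potency for an increased fraction of larvae scored with body axis malformation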
Procedure, shortened: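 Static 6–120 hpf chemical exposure of dechorionated wild-type 5D zebrafish, one per well at 28C; morphology endpoint scored binary at 120 hpf relative to DMSO control.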

[4] = Tanguay_ZF_120hpf_EYE_legacy: (Legacy) Oregon State University Tanguay Lab 120 Hour Post-fertilization zebrafish Assay for Eye Malformation (AID 2283636);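 note: binary presence or absence of eye malformation scored by brightfield in 120 hpf larvae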
Procedure, shortened: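 5D wild-type embryos, pronase-dechorionated at 4 hpf; static exposure 6–120 hpf, 28C, dark; DMSO 0.64% final; 5uM trimethyltin chloride positive control. Binary eye-defect scoring at 120 hpf; dead embryos not scored.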

[5] = Tanguay_ZF_120hpf_SNOU_legacy: (Legacy) Oregon State University Tanguay Lab 120 Hour Post-fertilization zebrafish Assay for Snout Malformation (AID 2283637)
Procedure, shortened: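 Binary brightfield scoring of snout malformation at 120 hpf. Dechorionated 5D wild-type embryos, one per well, static exposure from 6 hpf at 28C, sealed and dark; final DMSO 0.64% (vol/vol), DMSO as baseline; 5uM trimethyltin chloride positive control.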

[6] = Tanguay_ZF_120hpf_JAW_legacy: (Legacy) Oregon State University Tanguay Lab 120 Hour Post-fertilization zebrafish Assay for Jaw Malformation (AID 2283638);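 for AC50: active means more embryos with jaw malformation than DMSO controls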
Procedure, shortened: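 Static waterborne exposure of dechorionated wild-type (Tropical 5D) zebrafish from 6 to 120 hpf at 28C, 0.64% DMSO vehicle; 5uM trimethyltin chloride served as positive control. Jaw morphology recorded as binary at 120 hpf.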

[7] = Tanguay_ZF_120hpf_PE_legacy: (Legacy) Oregon State University Tanguay Lab 120 Hour Post-fertilization zebrafish Assay for Pericardial Edema (AID 2283640);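 for AC50: potency for increased incidence of pericardial edema versus DMSO baseline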
Procedure, shortened: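 Read-out is the presence or absence of pericardial edema at 120 hpf under brightfield, with gain of signal fitted against DMSO controls. Larvae (5D wild-type) were statically exposed at 28C with 0.64% final DMSO.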

[8] = Tanguay_ZF_120hpf_BRAI_legacy: (Legacy) Oregon State University Tanguay Lab 120 Hour Post-fertilization zebrafish Assay for Brain Malformation (AID 2283641)
Procedure, shortened: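 Brain malformation in Tropical 5D zebrafish was recorded as a binary endpoint after static compound exposure from early development to 120 hpf at 28C. Activity was analysed against DMSO as negative control.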

[9] = Tanguay_ZF_120hpf_SOMI_legacy: (Legacy) Oregon State University Tanguay Lab 120 Hour Post-fertilization zebrafish Assay for Somite Malformation (AID 2283647)
Procedure, shortened: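 5D WT zebrafish; chorion removed 4 hpf; 1 embryo/well from 6 hpf; static exposure to 120 hpf, 28C, 0.64% DMSO final. Endpoint: somite malformation, binary, brightfield. Mortality excluded.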

[10] = Tanguay_ZF_120hpf_PFIN_legacy: (Legacy) Oregon State University Tanguay Lab 120 Hour Post-fertilization zebrafish Assay for Pectoral Fin Malformation (AID 2283648);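 note: each larva judged yes or no for fin defect by brightfield with dead larvae skipped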
Procedure, shortened: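 Binary pectoral fin malformation call at 120 hpf by brightfield microscopy; 5D wild-type zebrafish, chorion removed at 4 hpf, one embryo per well from 6 hpf, static exposure at 28C; DMSO (0.64% final) as baseline.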

[11] = Tanguay_ZF_120hpf_CFIN_legacy: (Legacy) Oregon State University Tanguay Lab 120 Hour Post-fertilization zebrafish Assay for Caudal Fin Malformation (AID 2283649)
Procedure, shortened: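 Embryos were collected from Tropical 5D wild-type adults and dechorionated at 4 hpf. At 6 hpf each was exposed, one per well, at 0.64% DMSO and 28C. At 120 hpf fin morphology was scored; dead embryos were excluded.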

[12] = Tanguay_ZF_120hpf_OTIC_legacy: (Legacy) Oregon State University Tanguay Lab 120 Hour Post-fertilization zebrafish Assay for Otic Vesicle Malformation (AID 2283639)
Procedure, shortened: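 Wild-type zebrafish larvae, whole-embryo exposure from early stage to 120 hpf at 28C. Binary brightfield scoring of otic vesicle morphology, fitted in the positive direction against the DMSO baseline.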

Structure (SMILES): OC[C@H]1O[C@@](CO)(O[C@H]2O[C@H](CO)[C@@H](O)[C@H](O)[C@H]2O)[C@@H](O)[C@@H]1O
- outcome [1]: inactive
- outcome [2]: inactive
- outcome [3]: inactive
- outcome [4]: inactive
- outcome [5]: inactive
- outcome [6]: inactive
- outcome [7]: inactive
- outcome [8]: inactive
- outcome [9]: inactive
- outcome [10]: inactive

Structure (SMILES): COCc1nnc(-c2ccc[n+]([O-])c2)n1-c1c(Cl)c(Cl)cc2[nH]c(=O)c(=O)[nH]c12
- outcome [1]: inactive
- outcome [2]: inactive
- outcome [4]: inactive
- outcome [5]: inactive
- outcome [6]: inactive
- outcome [7]: inactive
- outcome [9]: inactive
- outcome [11]: inactive

Structure (SMILES): CC[C@H](C)C(=O)O[C@H]1C[C@H](O)C=C2C=C[C@H](C)[C@H](CC[C@@H](O)C[C@@H](O)CC(=O)O)[C@H]21
- outcome [2]: inactive
- outcome [3]: inactive
- outcome [4]: inactive
- outcome [5]: inactive
- outcome [6]: inactive
- outcome [12]: inactive
- outcome [7]: inactive
- outcome [8]: inactive
- outcome [9]: inactive
- outcome [10]: inactive
- outcome [11]: inactive

Structure (SMILES): O=C(NO)C1(NS(=O)(=O)c2ccc(Oc3ccc(F)cc3)cc2)CCOCC1
- outcome [1]: inactive
- outcome [2]: inactive
- outcome [3]: inactive
- outcome [4]: inactive
- outcome [5]: inactive
- outcome [6]: inactive
- outcome [7]: inactive
- outcome [8]: inactive
- outcome [9]: inactive
- outcome [10]: inactive
- outcome [11]: inactive

Structure (SMILES): NC(N)=O
- outcome [1]: inactive
- outcome [2]: inactive
- outcome [3]: inactive
- outcome [5]: inactive
- outcome [9]: inactive
- outcome [10]: inactive
- outcome [11]: inactive

Structure (SMILES): C[C@@H](Oc1ccc(CNC(=O)c2cccnc2Oc2ccc3c(c2)OCO3)c(F)c1)C(=O)O
- outcome [1]: inactive
- outcome [2]: inactive
- outcome [3]: inactive
- outcome [4]: inactive
- outcome [5]: inactive
- outcome [6]: inactive
- outcome [7]: inactive
- outcome [8]: inactive
- outcome [9]: inactive
- outcome [10]: inactive
- outcome [11]: inactive

Structure (SMILES): O=S(=O)(O)c1ccc(N=Nc2c(O)ccc3cc(S(=O)(=O)O)ccc23)cc1
- outcome [1]: inactive
- outcome [2]: inactive
- outcome [3]: inactive
- outcome [4]: inactive
- outcome [5]: inactive
- outcome [12]: inactive
- outcome [7]: inactive
- outcome [8]: inactive
- outcome [9]: inactive
- outcome [10]: inactive

Structure (SMILES): O=C(O)[C@H](O)[C@@H](O)C(=O)O
- outcome [1]: inactive
- outcome [2]: inactive
- outcome [3]: inactive
- outcome [5]: inactive
- outcome [6]: inactive
- outcome [7]: inactive
- outcome [8]: inactive
- outcome [9]: inactive
- outcome [10]: inactive
- outcome [11]: inactive

Structure (SMILES): COS(C)(=O)=O
- outcome [1]: inactive
- outcome [2]: inactive
- outcome [3]: inactive
- outcome [4]: inactive
- outcome [5]: inactive
- outcome [6]: inactive
- outcome [7]: inactive
- outcome [8]: inactive
- outcome [9]: inactive
- outcome [10]: inactive
- outcome [11]: inactive

Structure (SMILES): CCCC(CCC)C(=O)O
- outcome [1]: inactive
- outcome [2]: inactive
- outcome [3]: inactive
- outcome [4]: inactive
- outcome [5]: inactive
- outcome [6]: inactive
- outcome [7]: inactive
- outcome [8]: inactive
- outcome [10]: inactive
- outcome [11]: inactive

Structure (SMILES): O=C(O)c1cccc(C(=O)O)c1
- outcome [1]: inactive
- outcome [2]: inactive
- outcome [3]: inactive
- outcome [4]: inactive
- outcome [5]: inactive
- outcome [6]: inactive
- outcome [7]: inactive
- outcome [9]: inactive
- outcome [10]: inactive
- outcome [11]: inactive

Structure (SMILES): CC(C)CC(C)O (stereo unspecified)
- outcome [1]: inactive
- outcome [2]: inactive
- outcome [3]: inactive
- outcome [4]: inactive
- outcome [5]: inactive
- outcome [6]: inactive
- outcome [7]: inactive
- outcome [8]: inactive
- outcome [9]: inactive
- outcome [10]: inactive

Structure (SMILES): Cc1nccn1-c1ccc(Sc2cccc(C3(C(N)=O)CCOCC3)c2)cc1
- outcome [1]: inactive
- outcome [2]: inactive
- outcome [4]: inactive
- outcome [5]: inactive
- outcome [6]: inactive
- outcome [7]: inactive
- outcome [8]: inactive
- outcome [9]: inactive
- outcome [10]: inactive

Structure (SMILES): Nc1ccn([C@@H]2O[C@H](CO)[C@@H](O)[C@@H]2O)c(=O)n1
- outcome [1]: inactive
- outcome [2]: inactive
- outcome [3]: inactive
- outcome [4]: inactive
- outcome [5]: inactive
- outcome [6]: inactive
- outcome [7]: inactive
- outcome [8]: inactive
- outcome [9]: inactive
- outcome [10]: inactive
- outcome [11]: inactive

Structure (SMILES): CCCCCOC(C)=O
- outcome [1]: inactive
- outcome [2]: inactive
- outcome [3]: inactive
- outcome [4]: inactive
- outcome [5]: inactive
- outcome [6]: inactive
- outcome [12]: inactive
- outcome [7]: inactive
- outcome [8]: inactive
- outcome [9]: inactive
- outcome [11]: inactive

Structure (SMILES): CNC(C)=O
- outcome [1]: inactive
- outcome [3]: inactive
- outcome [5]: inactive
- outcome [6]: inactive
- outcome [7]: inactive
- outcome [8]: inactive
- outcome [10]: inactive
- outcome [11]: inactive

Structure (SMILES): Cn1cc[nH]c1=S
- outcome [1]: inactive
- outcome [4]: inactive
- outcome [5]: inactive
- outcome [6]: inactive
- outcome [7]: inactive
- outcome [8]: inactive
- outcome [9]: inactive
- outcome [11]: inactive

Structure (SMILES): OCC(CO)(CO)CO
- outcome [1]: inactive
- outcome [2]: inactive
- outcome [3]: inactive
- outcome [4]: inactive
- outcome [7]: inactive
- outcome [8]: inactive
- outcome [9]: inactive
- outcome [10]: inactive
- outcome [11]: inactive

Structure (SMILES): CCCCCCCC1CCC(=O)O1 (stereo unspecified)
- outcome [1]: inactive
- AC50 [2]: 25.9 µM (active)
- outcome [3]: inactive
- outcome [4]: inactive
- AC50 [5]: 31.9 µM (active)
- AC50 [6]: 40.3 µM (active)
- outcome [7]: inactive
- outcome [9]: inactive
- AC50 [10]: 51.5 µM (active)
- outcome [11]: inactive

Structure (SMILES): C=CCc1cc(S(=O)(=O)c2ccc(O)c(CC=C)c2)ccc1O
- outcome [1]: inactive
- outcome [2]: inactive
- outcome [3]: inactive
- outcome [4]: inactive
- outcome [5]: inactive
- outcome [6]: inactive
- outcome [12]: inactive
- outcome [7]: inactive
- outcome [8]: inactive
- outcome [9]: inactive
- outcome [10]: inactive
- outcome [11]: inactive

Structure (SMILES): OCCNCCO
- outcome [1]: inactive
- outcome [2]: inactive
- outcome [3]: inactive
- outcome [4]: inactive
- outcome [5]: inactive
- outcome [6]: inactive
- outcome [12]: inactive
- outcome [7]: inactive
- outcome [8]: inactive
- outcome [9]: inactive
- outcome [10]: inactive
- outcome [11]: inactive

Structure (SMILES): COc1cc(C(C)C)c2c(c1)S(=O)(=O)N(COc1cc(=O)n3cccc(OCCN4CCCCC4)c3n1)C2=O
- outcome [1]: inactive
- outcome [2]: inactive
- AC50 [3]: 32.4 µM (active)
- outcome [4]: inactive
- AC50 [5]: 24.6 µM (active)
- outcome [6]: inactive
- AC50 [12]: 15.3 µM (active)
- AC50 [7]: 20 µM (active)
- outcome [8]: inactive
- outcome [9]: inactive
- outcome [10]: inactive
- outcome [11]: inactive
